What all share (assay): glycan array binding signal (z-score within array); higher = stronger binding
What all share (conditions): glycan notation: IUPAC condensed, linker removed

The target of assay [1] is GlcNAc(a1-4)Gal(b1-4)GlcNAc(b1-3)Gal(b1-4)GlcNAc. An outline of the steps: (§1)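 Glycan array data were curated from 3228 arrays in the Consortium for Functional Glycomics database and kept only where the protein sequence was available. Glycan names were converted to IUPAC-condensed notation, and columns mapping to the same glycan were averaged. The binding signal is a within-array Z-score, averaged across arrays of the same protein sequence at different concentrations or buffers and across linkers. Negative Z-scores can be read as non-binding.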

Assay [2] deals with GlcNAc(a1-4)Gal(b1-4)GlcNAc(b1-3)Gal(b1-4)[Fuc(a1-3)]GlcNAc(b1-3)Gal(b1-4)[Fuc(a1-3)]GlcNAc. The gist of the method:
as §1

Assay [3] concerns the target GlcNAc(b1-3)Gal(b1-4)GlcNAc(b1-2)[GlcNAc(b1-3)Gal(b1-4)GlcNAc(b1-6)]Man(a1-6)[GlcNAc(b1-3)Gal(b1-4)GlcNAc(b1-2)Man(a1-3)]Man(b1-4)GlcNAc(b1-4)GlcNAc. The gist of the method: as §1
Assay [4] addresses GlcNAc(b1-3)Gal(b1-4)GlcNAc(b1-3)Gal(b1-4)GlcNAc(b1-2)Man(a1-3)[GlcNAc(b1-3)Gal(b1-4)GlcNAc(b1-3)Gal(b1-4)GlcNAc(b1-2)Man(a1-6)]Man(b1-4)GlcNAc(b1-4)GlcNAc. The gist of the method: as §1
Assay [5] addresses GlcNAc(b1-3)Gal(b1-4)GlcNAc(b1-3)Gal(b1-4)GlcNAc(b1-2)[GlcNAc(b1-3)Gal(b1-4)GlcNAc(b1-3)Gal(b1-4)GlcNAc(b1-6)]Man(a1-6)[GlcNAc(b1-3)Gal(b1-4)GlcNAc(b1-3)Gal(b1-4)GlcNAc(b1-2)Man(a1-3)]Man(b1-4)GlcNAc(b1-4)[Fuc(a1-6)]GlcNAc. An outline of the steps:
as §1

Assay [6] concerns the target GlcNAc(b1-3)Gal(b1-4)GlcNAc(b1-3)Gal(b1-4)GlcNAc(b1-3)Gal(b1-4)GlcNAc(b1-2)[GlcNAc(b1-3)Gal(b1-4)GlcNAc(b1-3)Gal(b1-4)GlcNAc(b1-3)Gal(b1-4)GlcNAc(b1-6)]Man(a1-6)[GlcNAc(b1-3)Gal(b1-4)GlcNAc(b1-3)Gal(b1-4)GlcNAc(b1-3)Gal(b1-4)GlcNAc(b1-2)Man(a1-3)]Man(b1-4)GlcNAc(b1-4)[Fuc(a1-6)]GlcNAc. The gist of the method:
as §1

Assay [7] has as its target GlcNAc6S(b1-3)Gal(b1-4)GlcNAc. An outline of the steps: as §1
Assay [8] deals with Kdn(a2-3)Gal(b1-3)GalNAc. The gist of the method:
as §1

For assay [9], the target named is Man(a1-2)Man(a1-3)[Man(a1-2)Man(a1-6)]Man. The gist of the method: as §1
Assay [10] has as its target Neu5Ac(a2-3)Gal(b1-4)Glc. An outline of the steps: as §1
For assay [11], the target named is Neu5Ac(a2-3)Gal(b1-4)GlcNAc(b1-2)Man(a1-3)[Neu5Ac(a2-3)Gal(b1-4)GlcNAc(b1-2)Man(a1-6)]Man(b1-4)GlcNAc(b1-4)[Fuc(a1-6)]GlcNAc. The gist of the method: as §1
Assay [12] addresses Neu5Ac(a2-3)Gal(b1-4)GlcNAc(b1-2)[Neu5Ac(a2-3)Gal(b1-4)GlcNAc(b1-4)]Man(a1-3)[GlcNAc(b1-4)][Neu5Ac(a2-3)Gal(b1-4)GlcNAc(b1-2)[Neu5Ac(a2-3)Gal(b1-4)GlcNAc(b1-6)]Man(a1-6)]Man(b1-4)GlcNAc(b1-4)GlcNAc. The gist of the method:
as §1

Assay [13] concerns the target Neu5Ac(a2-3)Gal(b1-4)GlcNAc(b1-3)Gal(b1-4)GlcNAc(b1-3)Gal(b1-4)GlcNAc(b1-2)Man(a1-3)[Neu5Ac(a2-3)Gal(b1-4)GlcNAc(b1-3)Gal(b1-4)GlcNAc(b1-3)Gal(b1-4)GlcNAc(b1-2)Man(a1-6)]GalNAc. The gist of the method: as §1
The target in assay [14] is Neu5Ac(a2-3)Gal(b1-4)GlcNAc(b1-6)GalNAc. An outline of the steps:
as §1

For assay [15], the target named is Neu5Ac(a2-3)Gal(b1-4)GlcNAc6S. An outline of the steps: as §1
In assay [16] the target is Neu5Ac(a2-3)Gal(b1-4)[Fuc(a1-3)]GlcNAc(b1-2)Man. An outline of the steps: as §1
Assay [17] addresses Neu5Ac(a2-6)Gal(b1-4)GlcNAc(b1-3)Gal(b1-4)GlcNAc(b1-2)Man(a1-3)[Neu5Ac(a2-6)Gal(b1-4)GlcNAc(b1-3)Gal(b1-4)GlcNAc(b1-2)Man(a1-6)]GalNAc. The gist of the method: as §1
Assay [18] has as its target Neu5Ac(a2-6)Gal(b1-4)GlcNAc(b1-3)Gal(b1-4)GlcNAc(b1-3)Gal(b1-4)GlcNAc(b1-2)Man(a1-3)[Neu5Ac(a2-6)Gal(b1-4)GlcNAc(b1-3)Gal(b1-4)GlcNAc(b1-3)Gal(b1-4)GlcNAc(b1-2)Man(a1-6)]GalNAc. The gist of the method: as §1
In assay [19] the target is Neu5Ac(a2-6)Gal(b1-4)GlcNAc(b1-6)[Gal(b1-3)]GalNAc. An outline of the steps:
as §1

Assay [20] concerns the target Neu5Ac(a2-8)Neu5Ac(a2-3)[GalNAc(b1-4)]Gal(b1-4)Glc. The gist of the method: as §1
Assay [21] concerns the target Neu5Ac(a2-8)Neu5Ac(a2-8)Neu5Ac(a2-3)Gal(b1-4)Glc. An outline of the steps: as §1
Assay [22] concerns the target Neu5Gc(a2-8)Neu5Ac(a2-3)Gal(b1-4)GlcNAc. An outline of the steps: as §1

This is one part of a sample in which the strongest signals are shown more often than they occur.

Results on one molecule are retold here after the supplement of paper PMC8728848.

B1: TIM1 (protein)
chain: ADGIQSVKVGGEAGPSVTLPCHYSGAVTSMCWNRGSCSLFTCQNGIVWTNGTHVTYRKDTRYKLLGDLSRRDVSLTIENTAVSDSGVYCCRVEHRGWFNDMKITVSLEIVPPHHHHHH
With B1, the “glycan array binding signal (z-score)” value is -0.125 in assay [1]; 2.32 in assay [2]; 1.97 in assay [3]; 5.59 in assay [4]; 1.97 in assay [5]; 1.02 in assay [6]. The “glycan array binding signal (z-score)” value in assay [7] is -0.142; in [8] it was 0.111; in assay [9] it was -0.292; in [10] it was 0.916; in assay [11], -0.132; in assay [12] it was -0.288. The “glycan array binding signal (z-score)” value in assay [13] is 4.84; in assay [14] it was -0.189; in assay [15], -0.181; in assay [16], -0.204; in assay [17] it was 1.3; in [18] it was 5.74. In addition, the “glycan array binding signal (z-score)” value in assay [19] was -0.075; in [20], -0.183; in [21], -0.195; in assay [22], -0.137.
